The assay has as its system PPARa:RXRa (NR concentration 270 nM, RXRa partner concentration 90 nM). Briefly: PBM binding z-score (relative to random genomic background probes); higher = stronger binding; sequences stand for … in GC…GCGATTGACAGCGTAGAATGAAGG
Put shortly:
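Antibodies against each partner of ligand-free nuclear receptor dimers (one per run) detected binding on custom Agilent 4×180K protein-binding microarrays after 1 h incubation. The double-stranded probes had 34-nt variable regions carrying direct-repeat seeds, single-nucleotide variants, half-site ablations and random human genomic background sequences. Binding z-scores, from regression-normalized fluorescence, use the random background probes as reference.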
Regarding TGAATGAGGTTAAAGATCTGGGAACGTGGCGTCG, the PBM binding z-score is 3.54.
On to CTCGCAAGGTCGGTTGAGGTGAGTATACGGATAA, for which the PBM binding z-score is 1.3.
The sequence CCACACAGGTGAAAGGTAACTCAGTCTGGTACGC returned a PBM binding z-score of 3.42.
In the case of CCTACTGCGCCAAGGTCATTGATCAGTCAAAGCA, the PBM binding z-score amounted to 3.75.
TCTATTAGTTGAAGTGCAACCGACGAGTCCGTTT gave a PBM binding z-score of 1.02.
For AGAACGAGGGCAATGAGTAGATAGCACGGGTGGC the value was 1.49.
Turning to TTGCCAAGGTGAAGGTCGTTGATCCCTCTGTAGA, the PBM binding z-score was 2.12.
For TCTAGTTGGTCACGGAGGTCACACACGACGGGTA the value was 4.01; for ACAGACAGGTTAGTGAAGGTAACTCAGCTGGACG, 0.259.
Regarding GCGATTGGGGCAAAGCAGGTTACCATAAGGTTGG, the PBM binding z-score came to 1.11.
With ATCTCTAGGTAAGACTCCGTTCAGTGAAGAACGC the figure was -0.00199; with CCGACTGGGCCACGAAAGGTCATTGATTCAGTGA, 4.31.
For AATACAGGGTCATTGTAGGCCAGAGTACGCACAG the value was 5.93; for TTACCAAGGTGAGCTGAGGTCGTGGATCCAACTC, 2.1; for TCTATTAGTTGATTAGGGCAACCGCAACAGCGGA, 1.06.
For AGTCAAAGTTCATCTAGGTAACCTAAGATATGCT the value was 4.99; for TCAGACAGGTGAAGGTAACGCAGGTACGCAGTCG, 1.16; for AGAATGAGGTTATATGTAGATCAGGGAAGAAAGT, 3.26.
In turn, GCTCGGAGGACAAGGTCAGAGATTTGTCCGTAGA had a PBM binding z-score of 2.13.
With TCTGCTAGGTCAGTTGGTCAGGTAACGAGCTGCC the figure was 1.48.
For CCTCGGAGGACTACAGGAGGTCAGAGCTGCCAGA the value was 1.8.
For GGAACGACGGCAAGTTGATAGCAGAGTTTGATGG the value was -0.669.

Source of the values: the supplement of paper PMC6555819.
